Screens deposited in PubChem BioAssay by several laboratories.
FBA Mtb inh = inhibitors of M. tuberculosis fructose-bisphosphate aldolase; 360,000 compounds, 2.3% hits; purified M. tuberculosis FBA, fluorescence read-out; inhibition, % at 1 µM; in the data active = inhibition above about 27%
Anthrax LF prot = inhibitors of Bacillus anthracis lethal factor protease | P15917 | multiplex microsphere protease cleavage assay, LF | inhibition, % at 10 µM | 360,000 compounds, 0.12% hits | AID 588501
Target sequence (P15917 whole entry, looked up): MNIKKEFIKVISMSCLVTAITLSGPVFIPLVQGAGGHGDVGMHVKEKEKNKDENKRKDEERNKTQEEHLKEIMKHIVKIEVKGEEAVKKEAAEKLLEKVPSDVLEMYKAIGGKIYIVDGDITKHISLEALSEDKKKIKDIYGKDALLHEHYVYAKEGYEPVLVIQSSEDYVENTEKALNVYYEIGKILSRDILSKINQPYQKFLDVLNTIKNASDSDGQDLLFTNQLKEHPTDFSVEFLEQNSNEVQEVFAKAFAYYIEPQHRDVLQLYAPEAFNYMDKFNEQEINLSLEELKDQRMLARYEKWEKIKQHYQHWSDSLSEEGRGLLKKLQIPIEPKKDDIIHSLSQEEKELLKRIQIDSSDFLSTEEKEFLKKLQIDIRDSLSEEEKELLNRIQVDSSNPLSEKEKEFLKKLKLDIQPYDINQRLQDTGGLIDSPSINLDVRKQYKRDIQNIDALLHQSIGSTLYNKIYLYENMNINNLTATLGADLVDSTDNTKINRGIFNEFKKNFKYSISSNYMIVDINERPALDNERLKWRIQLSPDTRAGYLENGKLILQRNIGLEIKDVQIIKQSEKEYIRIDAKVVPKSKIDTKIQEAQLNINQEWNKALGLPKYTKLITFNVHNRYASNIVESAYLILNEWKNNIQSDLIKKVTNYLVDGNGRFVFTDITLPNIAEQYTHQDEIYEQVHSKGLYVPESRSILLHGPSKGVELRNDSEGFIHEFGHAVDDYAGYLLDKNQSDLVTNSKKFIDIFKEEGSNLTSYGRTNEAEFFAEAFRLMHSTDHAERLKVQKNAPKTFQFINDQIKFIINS
GDH-TPI counter = inhibits GDH-TPI coupling enzymes, artifact for Mtb FBA screen; GDH-TPI coupled enzyme counterscreen, NADH absorbance; inhibition, % at 4.8 µM; 360,000 compounds, 1.2% hits; in the data active = inhibition above about 30%
BoNT F protease = BoNT F light chain protease inhibition. Multiplex microsphere protease cleavage assay, flow cytometry. inhibition, % at 10 µM. 360,000 compounds, 0.22% hits. AID 588497; in the data active = inhibition above about 35%, passing the limit was not always enough; inconclusive = no clear call, values can overlap the other calls
BoNT-A LC inh2 = BoNT A light chain protease inhibition | multiplex microsphere protease substrate cleavage, flow cytometry | inhibition, % at 10 µM | 360,000 compounds, 0.17% hits
Bead autofluor = flagged as autofluorescent in microsphere protease counterscreen | compound autofluorescence counterscreen, microsphere flow cytometry; hits give high values | fluorescence intensity (concentration not given with the values) | 360,000 compounds, 3.1% hits; in the data active = fluorescence intensity above about 16000; inconclusive = no clear call, values can overlap the other calls
Hits are given with their value; . = inactive; ? = inconclusive; / = not tested or not shown; + = active, no number. An excerpt weighted towards active compounds, which were near 6.6% of everything screened. Rule as the data show it, unless noted: active = inhibition above about 30%; inconclusive = no clear call, values can overlap the other calls; inactive = below that.

SMILES | FBA Mtb inh | Anthrax LF prot | GDH-TPI counter | BoNT F protease | BoNT-A LC inh2 | Bead autofluor
CNC(=O)COC(=O)c1cc(=O)[nH]c2ccccc12 | . | . | . | . | . | 23831
CCCC(=O)Nc1ccc(C#Cc2ccccc2)cc1 | . | . | . | . | . | 18787
CC(=O)Nc1ccc2nc(NC(=O)c3cccnc3)sc2c1 | . | . | . | . | . | .
Cn1nnnc1SCc1cn2cccnc2n1 | 122 | . | . | . | . | .
Cc1noc(C)c1NC(=O)N(C)C[C@@H]1Oc2ncc(Br)cc2C(=O)N([C@@H](C)CO)C[C@H]1C | . | . | . | . | . | .
CCN(Cc1nc2ccccc2c(=O)[nH]1)C(=O)c1cc2c(s1)CCCCC2 | . | . | . | . | . | .
On1nnc2c3ccccc3c3ccccc3c21 | . | . | . | . | . | .
O=C(c1cc(F)c(F)c(F)c1F)N1CCN(Cc2ccc3c(c2)OCO3)CC1 | . | . | . | . | . | .
O=C(NN=C1CCCCCC1)c1cccs1 | . | . | . | . | . | .
COc1ccc(CCNC(=O)C2CCN(S(=O)(=O)N3CCCCCC3)CC2)cc1OC | . | . | . | . | . | 22454
Cc1cccc(NC(=O)CSc2nnc([C@@H](N)Cc3c[nH]c4ccccc34)o2)c1C | . | . | . | . | . | 23387
Nc1cc(=O)[nH]c(SCC(=O)Nc2cccc(Cl)c2)n1 | . | . | . | . | . | 17592
CNc1nc(-c2ccc3c(c2)CCN3S(=O)(=O)c2ccccc2)c(C)s1 | . | . | . | . | . | .
Oc1ccc(-c2nc3cnccn3c2Nc2ccc3c(c2)OCCO3)cc1 | . | . | . | . | . | .
CC1CN(Cc2ccco2)C(=S)NC1=O (stereo unspecified) | . | . | . | . | . | .
CC(=O)NN1C(=O)c2ccccc2NC1c1cccc([N+](=O)[O-])c1 (stereo unspecified) | . | . | . | . | . | .
CCn1c(=O)[nH]c2cc(C(=O)N3CCN(c4ccccc4)CC3)ccc2c1=O | . | . | . | . | ? | 22918
CC(NS(=O)(=O)c1ccc(Cl)cc1)C(c1cccs1)N1CCN(C)CC1 (stereo unspecified) | . | . | . | . | . | .
C#CCOc1cc(C2C3=C(COC3=O)Nc3cc4c(cc32)OCO4)ccc1OC (stereo unspecified) | . | . | . | . | . | .
Cc1ccc([N+](=O)[O-])cc1N=C(c1ccc([N+](=O)[O-])cc1)N1CCOCC1 | . | . | . | . | . | .
CC(CC(=O)c1ccccc1)=NCC(O)CN=C(C)CC(=O)c1ccccc1 (stereo unspecified) | . | . | 55 | . | . | .
C=CCNC(=O)c1cc(-c2cccnc2)nc2ccccc12 | . | . | . | . | . | .
CCn1c(CSc2nc3ccccc3s2)nnc1SCC(=O)NCC(=O)OC | . | . | . | . | . | 20468
Cc1ccc(NC(=O)N(C2=NCC(C)S2)c2ccccc2)cc1 (stereo unspecified) | . | . | . | . | ? | 19772
CCOC(=O)c1ccc(Nc2c(CC)c(C)nc3ncnn23)cc1 | . | . | 32 | . | . | 17060
SMILES | FBA Mtb inh | Anthrax LF prot | GDH-TPI counter | BoNT F protease | BoNT-A LC inh2 | Bead autofluor
CCOc1c(C(N)=O)c(-c2ccccc2)c2c(=O)[nH]c3ccccc3n12 | 112.2 | . | . | . | . | .
COc1ccc(N/C=C(\C#N)c2nc3ccccc3n2C)c(OC)c1 | . | . | . | . | . | 18044
Cc1ccc(N2CCN(S(=O)(=O)c3ccc4oc(=O)ccc4c3)CC2)cc1Cl | . | . | . | . | . | .
CCOc1ccccc1NC(=O)C1CC2CCCC(C1)C2=O (stereo unspecified) | . | . | . | . | . | 23703
N#Cc1cc2c(nc1Cl)CCCC2 | . | . | . | . | . | .
O=C(O)CN1C(=O)/C(=C\c2cc(Br)ccc2OCc2ccc(Cl)cc2)SC1=S | . | . | . | . | . | .
N#Cc1nc(-c2ccccc2)oc1NCC1CCCO1 (stereo unspecified) | 171.0 | . | . | . | . | .
Cc1nn(C(C)C(=O)NCCCc2ccccc2)c(=O)c2nn(-c3ccccc3)c(C)c12 (stereo unspecified) | . | . | . | . | . | .
CC(=O)c1c(C)cc(C)c(CSc2nnc(-c3ccco3)o2)c1C | . | . | . | . | . | 19958
CCn1c(SCC(=O)NCc2ccccc2)nc2c(c1=O)SC(C)C2 (stereo unspecified) | . | . | . | . | . | .
Cc1ccnc2ccc(-c3nc4ccccc4o3)cc12 | 76 | . | . | . | . | .
Cc1ccc(-c2nc3ccc(C)cn3c2Cc2ccccn2)cc1 | / | . | / | . | . | .
N#Cc1cc2c(=O)n3ccccc3nc2n(-c2ccccc2Cl)c1=O | + | . | . | . | . | .
Cn1c(SCC(=O)N2CCOCC2)nnc1-c1cccc(NC(=O)c2ccccc2F)c1 | . | . | . | . | . | 20837
COc1ccc(CN2CCC(n3nccc3NC(=O)CCOc3ccccc3)CC2)cc1C | . | . | . | . | . | .
Cc1ccc(S(=O)(=O)Cc2c(C)noc2C)cc1 | . | . | . | . | . | 22977
COc1cccc2c1C(=O)c1ccc3ccccc3c1C2=O | . | . | . | . | 34.0 | .
Cc1cc(NCCCN(C)C)n2c(nc3ccccc32)c1C#N | + | . | . | . | . | .
CC(C)(C)NC(=O)CN(C(=O)C1(C)CC(=O)N=C2C=CC=CN21)C1CCCC1 (stereo unspecified) | 120.3 | . | . | . | . | 23762
CC(C)(C)c1ccc(-c2csc(NNC3=NCCCCC3)n2)cc1 | . | . | . | . | ? | 20221
CCCCOC(=O)CCN1C(=O)/C(=C2\SC(=S)N(CCC(=O)OCCCC)C2=O)SC1=S | . | . | . | . | 30 | .
Cc1c(OCc2nn[nH]n2)ccc2c(-c3ccccc3)cc(=O)oc12 | . | . | . | . | . | .
CC(C)COC(=O)CNc1n[nH]c(=S)[nH]c1=O | . | . | . | . | . | .
O=C(Cn1cnnn1)OCC(=O)c1ccc(Cl)s1 | . | . | . | . | . | 22766
CNc1nc(C23CC4CC(CC(C4)C2)C3)cs1 | . | . | . | . | . | .
CC(=O)N1CCN(Cc2nc3cc(NC(=O)c4ccccc4Cl)ccc3n2C)CC1 | . | . | . | . | . | .
CC(C)(C)c1ccc(O)c(N=Cc2c(O)ccc3ccccc23)c1 | . | . | . | ? | . | .
CCn1c(=S)sc2c(=O)n(-c3ccccc3)c(=S)[nH]c21 | . | . | 35.4 | . | . | .
CCCC(C(=O)NNC(=O)c1cc(C)oc1C)c1ccccc1 (stereo unspecified) | . | . | . | . | . | .
